Assay [1] can be described thus: qHTS assay to identify small molecule agonists of the sonic hedgehog signaling (Shh) pathway (AID 1259368).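 Note: NIH/3T3-derived 3T3Gli1-Luc cells carrying a stable Gli1-driven firefly luciferase reporter; series mostly up to about 92 µM; nearly all actives have a fitted effect of over 15% in size.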 In short, it runs like this: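 3T3Gli1-Luc (NIH/3T3 clone, stable Gli1-Luc); 4 hr pre-incubation, then cpd in DMSO 24 hr, 37 C/5% CO2; luciferase reagent 30 min RT; luminescence.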
Assay [2] in a line: qHTS assay to identify small molecule antagonists of the sonic hedgehog signaling (Shh) pathway (AID 1259369). Note: nearly all actives have a fitted effect of over 45% in size. Note: potency is the fitted concentration of half-maximal effect. In outline:
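3T3Gli1-Luc, conditioned-medium-stimulated, 24hr cpd, 37C/5% CO2; Gli1-driven firefly Luc luminescence after 30min RT with luciferase reagent. Cells plated 4hr before cpd.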

The target in assay [3] is Estrogen receptor beta (Homo sapiens) (UniProt Q92731). The assay can be described thus: qHTS assay to identify small molecule agonists of the estrogen receptor beta (ER-beta) signaling pathway (AID 1259377; active = well fitted activation curve with a large enough effect in the signal ratio in the repeat runs, not every such curve was filed as active; the % refers to the signal ratio). In short, it runs like this: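 HEK293T ER-beta-UAS-bla; 2% charcoal-stripped FBS; cells pre-incubated 6 hr, compound 16 hr, 37C/5% CO2; LiveBLAzer B/G FRET substrate 2 h RT; fluorescence intensity read.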
Chain of Estrogen receptor beta (Homo sapiens) (Q92731 whole entry, looked up): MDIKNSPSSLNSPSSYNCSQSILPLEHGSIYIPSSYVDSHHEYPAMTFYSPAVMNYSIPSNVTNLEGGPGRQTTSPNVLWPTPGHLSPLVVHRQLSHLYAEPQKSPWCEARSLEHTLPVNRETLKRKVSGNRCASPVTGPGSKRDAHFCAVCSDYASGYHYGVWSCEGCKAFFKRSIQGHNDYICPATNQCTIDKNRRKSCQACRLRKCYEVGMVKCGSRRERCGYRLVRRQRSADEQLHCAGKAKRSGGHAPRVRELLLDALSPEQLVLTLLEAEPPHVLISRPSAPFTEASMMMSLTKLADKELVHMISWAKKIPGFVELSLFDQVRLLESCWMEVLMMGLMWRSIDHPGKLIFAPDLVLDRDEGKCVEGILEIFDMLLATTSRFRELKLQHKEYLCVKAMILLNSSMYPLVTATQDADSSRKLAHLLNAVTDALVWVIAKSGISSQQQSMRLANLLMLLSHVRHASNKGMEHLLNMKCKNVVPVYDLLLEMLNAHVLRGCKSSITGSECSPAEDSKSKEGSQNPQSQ
On the technique in general: qHTS replaces the single test concentration by a dilution series.

Assay [4] has the same target. The assay can be described thus: qHTS assay to identify small molecule antagonists of the estrogen receptor beta (ER-beta) signaling pathway (AID 1259378; active = well fitted inhibition curve with a large enough effect in the signal ratio in the repeat runs, not every such curve was filed as active; the % refers to the signal ratio). In outline:
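ER-beta-UAS-bla HEK293T (GripTite) cells in 2% charcoal-stripped FBS medium were preincubated 6 hr at 37C, dosed with compound, then stimulated with 1 nM E2 (final) for 16 hr; beta-lactamase reporter read by B/G FRET fluorescence after 2 hr substrate loading.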

A short description of assay [5]: qHTS assay to identify small molecule agonists of the androgen receptor (AR) signaling pathway in the presence of an antagonist - cell viability counter screen (AID 1259379; active = well fitted curve in the direction sought with a large enough effect in the repeat runs; an effect the other way counts as inactive or inconclusive; note: nearly all actives have a fitted effect of over 25% in size; note: potency is the fitted concentration of half-maximal effect). In outline:
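Cells: MDA-kb2 (MMTV-luc, AR and GR elements), 3,000/well, 5 hr settle. Added: nilutamide 3.0uM final, then compounds (15 conc.). Incubation: 16 hr, 37C, no CO2. Read-out: CellTiter-Fluor, 1 hr, fluorescence.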

For assay [6], the target named is Estrogen receptor (Homo sapiens) (UniProt P03372). The assay can be described thus: qHTS assay to identify small molecule agonists of the estrogen receptor alpha (ER-alpha) signaling pathway in the presence of an antagonist (AID 1259383). Note: top concentration of the series differs between compounds; nearly all actives have a fitted effect of over 15% in size. In outline:
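VM7Luc4E2, endog. ER-alpha + 4×ERE-luc; charcoal-stripped FBS, phenol red-free, 5 d; 24hr plating; +10.0nM ICI-182,780 (final); cpds 15 conc, 22hr, 37C/5% CO2; ONE-Glo luminescence.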

A short description of assay [7]: qHTS assay to identify small molecule agonists of the estrogen receptor alpha (ER-alpha) signaling pathway in the presence of an antagonist - cell viability counter screen (AID 1259386; active = well fitted curve in the direction sought with a large enough effect in the repeat runs; an effect the other way counts as inactive or inconclusive;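 note: cells exposed to compounds for 22 h at 37 °C before the viability read; nearly all actives have a fitted effect of over 30% in size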; note: potency is the fitted concentration of half-maximal effect). In outline:
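VM7Luc4E2, stripped-serum pre-culture 5 d; 24hr plating; +ICI-182,780 10.0nM final; cpds 15 conc, 22hr, 37C/5% CO2; CellTiter-Fluor added at 21hr, fluorescence 1hr later.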

Assay [8] concerns the target Progesterone receptor (Homo sapiens) (UniProt P06401). The assay can be described thus: qHTS assay to identify small molecule agonists of the progesterone receptor (PR) signaling pathway (AID 1346784). Note: nearly all actives have a fitted effect of over 30% in size. In short, it runs like this:
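Beta-lactamase reporter read-out: after 16 hr compound treatment at 37C and a further 2 hr at room temperature with LiveBLAzer B/G FRET substrate, fluorescence was measured in PR-UAS-bla HEK 293T cells grown in 2% charcoal-stripped serum.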

Assay [9] shares this target. The assay can be described thus: qHTS assay to identify small molecule antagonists of the progesterone receptor (PR) signaling pathway (AID 1346795; active = well fitted inhibition curve with a large enough effect in the signal ratio in the repeat runs, not every such curve was filed as active; the % refers to the signal ratio). In short, it runs like this: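 Read-out is fluorescence from the LiveBLAzer B/G FRET substrate, cleaved by a UAS-controlled beta-lactamase in PR-UAS-bla HEK293T cells after 16 hr exposure to compound plus 1 nM promegestone (final), followed by 2 hr at room temperature.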

Assay [10] is described as follows: qHTS assay to identify small molecule agonists of the progesterone receptor (PR) signaling pathway - cell viability counter screen (AID 1346799). Note: nearly all actives have a fitted effect of over 45% in size. In short, it runs like this:
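Luminescence from CellTiter-Glo, added after the beta-lactamase FRET read in the same wells, gave cytotoxicity in PR-UAS-bla HEK293T cells treated with compounds for 16 hr at 37C.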

Assay [11] is described as follows: qHTS assay to identify small molecule agonists of the TGF-beta/Smad signaling pathway (AID 1346859; active = well fitted activation curve with a large enough effect in the signal ratio in the repeat runs, not every such curve was filed as active; the % refers to the signal ratio; note: series mostly up to about 77 µM). In outline:
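SBE-bla HEK 293T, 4,000 cells/well, plated o/n; cpd in DMSO, 5 hr, 37 C/5% CO2; B/G FRET substrate 2 hr RT; ex 405, em 460/530 nm.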

Assay [12] can be described thus: qHTS assay to identify small molecule antagonists of the estrogen receptor beta (ER-beta) signaling pathway - cell viability counter screen (AID 1259382; active = well fitted curve in the direction sought with a large enough effect in the repeat runs; an effect the other way counts as inactive or inconclusive; note: series mostly up to about 92 µM; nearly all actives have a fitted effect of over 55% in size). In short, it runs like this:
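Cells: ER-beta-UAS-bla HEK293T, 2,000/well, 2% CS-FBS, 6 hr settle. Cpd + E2 (1nM final), 16 hr, 37C/5% CO2. Bla FRET substrate 2 hr RT, then CellTiter-Glo 30 min RT, luminescence.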

The nature of assay [13]: qHTS assay to identify small molecule agonists or antagonists of the thyroid stimulating hormone receptor (TSHR) signaling pathway - wild type cell line counter screen (AID 1259384). In outline:
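Wild-type HEK293 cells were plated 18 h at 37 C/5% CO2, pin-dosed with compound plus Ro20-1724 medium, held 30 min at room temperature, then given cAMP-d2 and anti-cAMP-cryptate; fluorescence was read after 1 h. Fifteen concentrations, triplicate.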

Assay [14] has as its target Thyrotropin receptor (Homo sapiens) (UniProt P16473). The assay can be described thus: qHTS assay to identify small molecule antagonists of the thyroid stimulating hormone receptor (TSHR) signaling pathway (AID 1259385). Note: nearly all actives have a fitted effect of over 20% in size. In short, it runs like this: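 TSHR-HEK293 cells were plated and held 18 h at 37C/5% CO2, then given compound plus Ro20-1724 and stimulated with TSH at 1.5 ng/mL final. After 30 min at room temperature, cAMP was detected with cAMP-d2/anti-cAMP-cryptate (1 h) by fluorescence.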

Assay [15] is described as follows: qHTS assay to identify small molecule antagonists of the progesterone receptor (PR) signaling pathway - cell viability counter screen (AID 1346798; active = well fitted curve in the direction sought with a large enough effect in the repeat runs; an effect the other way counts as inactive or inconclusive;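 note: HEK293T PR-UAS-bla cells stimulated with the agonist R5020; series mostly up to about 92 µM; nearly all actives have a fitted effect of over 50% in size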). In outline:
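HEK293T PR-UAS-bla, 2% charcoal-stripped FBS; 4 hr pre-plate; cpd + R5020, 16 h 37C; LiveBLAzer read first; then CellTiter-Glo 30 min RT, luminescence.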

Assay [16] can be described thus: qHTS assay to identify small molecule antagonists of the TGF-beta/Smad signaling pathway - cell viability counter screen (AID 1346824; active = well fitted curve in the direction sought with a large enough effect in the repeat runs; an effect the other way counts as inactive or inconclusive; note: nearly all actives have a fitted effect of over 50% in size). In short, it runs like this:
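SBE-bla HEK 293T cells were plated overnight at 37 C, then given compounds in DMSO plus TGF-beta1 (added as 0.25 ng/mL solution) for 5 hr. After the bla read, CellTiter-Glo was added to the same wells and luminescence read after 30 min at room temperature.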

A short description of assay [17]: qHTS assay to identify small molecule agonists of the TGF-beta/Smad signaling pathway - cell viability counter screen (AID 1346829; active = well fitted curve in the direction sought with a large enough effect in the repeat runs; an effect the other way counts as inactive or inconclusive; note: top concentration of the series differs between compounds; nearly all actives have a fitted effect of over 45% in size). In outline: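 In parallel with the Smad reporter read, viability of HEK 293T cells stably carrying SBE-bla is quantified by ATP luminescence following 5 hr compound treatment.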
Assay [18] addresses Thyrotropin-releasing hormone receptor (Homo sapiens) (UniProt P34981). The assay can be described thus: qHTS assay to identify small molecule antagonists of the thyrotropin-releasing hormone receptor (TRHR) signaling pathway (AID 1346877; active = well fitted inhibition curve with a large enough effect in the repeat runs, not every such curve was filed as active; note: series mostly up to about 51 µM). In short, it runs like this: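 Intracellular calcium fluorescence, read kinetically every second over 3 min, reports TRH-evoked signalling in HEK293 cells carrying TRHR. Test compounds were added 5 min ahead of a 1 nM TRH challenge.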

Assay [19] in a line: qHTS assay to identify small molecule agonists of the estrogen receptor beta (ER-beta) signaling pathway - cell viability counter screen (AID 1259380; active = well fitted curve in the direction sought with a large enough effect in the repeat runs; an effect the other way counts as inactive or inconclusive; note: nearly all actives have a fitted effect of over 30% in size). In short, it runs like this: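 HEK293T ER-beta-UAS-bla; 2% CS-FBS; 6 hr pre-plate, 16 hr cpd at 37C/5% CO2; LiveBLAzer read first, then CellTiter-Glo 30 min RT, luminescence.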
Assay [20] concerns the target Androgen receptor (Homo sapiens) (UniProt P10275). The assay can be described thus: qHTS assay to identify small molecule agonists of the androgen receptor (AR) signaling pathway in the presence of an antagonist (AID 1259381). Note: nearly all actives have a fitted effect of over 15% in size. In short, it runs like this:
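MDA-kb2 cells, 3,000/well, rested 5hr at 37C/0% CO2 → nilutamide 3.0uM final or buffer → compounds, 15 conc. → 16hr at 37C → ONE-Glo, 30min RT → luminescence.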

Unmarked numbers belong to inactive results. Records with an inconclusive call do not appear. Active and inactive are the calls of the source. Unless noted, calls come from the whole dose curve.

Chain of Progesterone receptor (Homo sapiens) (P06401 whole entry, looked up): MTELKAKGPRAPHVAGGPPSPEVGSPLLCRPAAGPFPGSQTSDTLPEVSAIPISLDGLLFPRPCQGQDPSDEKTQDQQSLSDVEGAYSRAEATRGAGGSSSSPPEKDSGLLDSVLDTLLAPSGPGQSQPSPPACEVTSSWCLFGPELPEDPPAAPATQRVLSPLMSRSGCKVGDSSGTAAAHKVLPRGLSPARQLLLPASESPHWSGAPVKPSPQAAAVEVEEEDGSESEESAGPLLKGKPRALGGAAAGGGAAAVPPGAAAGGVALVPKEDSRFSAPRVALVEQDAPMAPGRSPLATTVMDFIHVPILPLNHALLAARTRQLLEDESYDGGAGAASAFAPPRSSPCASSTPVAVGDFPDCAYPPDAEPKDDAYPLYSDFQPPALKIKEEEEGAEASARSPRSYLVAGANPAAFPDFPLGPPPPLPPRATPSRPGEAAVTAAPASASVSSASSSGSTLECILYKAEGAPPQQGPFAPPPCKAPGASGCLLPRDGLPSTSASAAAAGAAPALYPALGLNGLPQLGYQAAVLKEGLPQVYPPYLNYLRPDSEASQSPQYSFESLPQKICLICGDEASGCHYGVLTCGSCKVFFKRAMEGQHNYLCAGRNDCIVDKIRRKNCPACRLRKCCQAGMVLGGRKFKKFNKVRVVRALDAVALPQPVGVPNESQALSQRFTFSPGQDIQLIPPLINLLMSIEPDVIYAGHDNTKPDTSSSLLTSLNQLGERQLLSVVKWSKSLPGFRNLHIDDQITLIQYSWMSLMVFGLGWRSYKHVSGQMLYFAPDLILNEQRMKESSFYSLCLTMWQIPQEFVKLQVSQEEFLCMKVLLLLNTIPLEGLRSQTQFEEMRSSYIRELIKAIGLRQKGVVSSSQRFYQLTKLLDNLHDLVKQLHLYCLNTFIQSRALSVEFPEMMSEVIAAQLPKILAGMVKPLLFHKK
Chain of Thyrotropin receptor (Homo sapiens) (P16473 whole entry, looked up): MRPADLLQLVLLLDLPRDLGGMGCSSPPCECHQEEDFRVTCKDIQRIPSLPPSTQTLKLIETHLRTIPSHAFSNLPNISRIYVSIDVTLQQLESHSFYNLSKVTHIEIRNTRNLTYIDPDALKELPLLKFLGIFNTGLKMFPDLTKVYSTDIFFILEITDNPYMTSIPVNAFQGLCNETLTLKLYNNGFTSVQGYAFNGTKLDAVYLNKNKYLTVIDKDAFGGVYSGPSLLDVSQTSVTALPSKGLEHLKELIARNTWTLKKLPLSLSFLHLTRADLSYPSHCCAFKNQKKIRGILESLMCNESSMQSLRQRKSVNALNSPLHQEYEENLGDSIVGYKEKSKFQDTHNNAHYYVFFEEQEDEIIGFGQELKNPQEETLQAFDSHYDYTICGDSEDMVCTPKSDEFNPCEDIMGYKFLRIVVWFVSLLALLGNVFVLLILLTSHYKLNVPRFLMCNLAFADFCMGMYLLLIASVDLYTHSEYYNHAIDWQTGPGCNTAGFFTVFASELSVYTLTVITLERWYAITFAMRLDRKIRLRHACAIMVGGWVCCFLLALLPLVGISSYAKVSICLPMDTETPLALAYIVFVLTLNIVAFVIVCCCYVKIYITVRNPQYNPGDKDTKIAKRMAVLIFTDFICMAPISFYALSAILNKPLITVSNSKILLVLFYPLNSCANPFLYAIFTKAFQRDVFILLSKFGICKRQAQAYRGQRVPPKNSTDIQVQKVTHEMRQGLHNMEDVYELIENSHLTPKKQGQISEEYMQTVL
Chain of Thyrotropin-releasing hormone receptor (Homo sapiens) (P34981 whole entry, looked up): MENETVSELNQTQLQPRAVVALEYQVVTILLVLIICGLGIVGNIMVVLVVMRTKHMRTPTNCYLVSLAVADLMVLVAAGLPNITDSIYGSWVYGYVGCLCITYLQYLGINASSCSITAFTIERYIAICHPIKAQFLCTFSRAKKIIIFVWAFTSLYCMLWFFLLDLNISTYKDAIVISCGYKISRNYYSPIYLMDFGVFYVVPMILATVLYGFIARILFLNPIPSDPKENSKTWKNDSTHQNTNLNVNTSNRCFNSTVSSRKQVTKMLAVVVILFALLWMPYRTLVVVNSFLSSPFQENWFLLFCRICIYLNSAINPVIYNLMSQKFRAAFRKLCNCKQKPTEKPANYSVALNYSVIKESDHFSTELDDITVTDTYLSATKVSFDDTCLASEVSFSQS
Chain of Estrogen receptor (Homo sapiens) (P03372 whole entry, looked up): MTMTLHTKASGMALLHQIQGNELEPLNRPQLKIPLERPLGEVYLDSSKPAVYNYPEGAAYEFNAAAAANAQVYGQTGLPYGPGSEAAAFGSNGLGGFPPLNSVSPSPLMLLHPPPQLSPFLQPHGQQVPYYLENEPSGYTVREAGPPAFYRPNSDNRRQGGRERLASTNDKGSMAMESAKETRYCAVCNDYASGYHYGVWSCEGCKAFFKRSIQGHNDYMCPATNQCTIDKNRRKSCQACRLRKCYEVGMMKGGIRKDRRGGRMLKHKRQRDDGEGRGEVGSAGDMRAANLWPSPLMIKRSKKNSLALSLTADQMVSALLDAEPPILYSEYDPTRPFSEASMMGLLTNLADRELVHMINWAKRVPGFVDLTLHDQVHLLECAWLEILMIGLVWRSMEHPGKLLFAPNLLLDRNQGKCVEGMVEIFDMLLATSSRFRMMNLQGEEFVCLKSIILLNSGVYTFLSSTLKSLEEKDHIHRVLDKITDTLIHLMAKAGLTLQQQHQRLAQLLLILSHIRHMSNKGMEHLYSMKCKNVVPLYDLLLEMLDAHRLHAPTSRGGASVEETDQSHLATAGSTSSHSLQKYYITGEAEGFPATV
Chain of Androgen receptor (Homo sapiens) (P10275 whole entry, looked up): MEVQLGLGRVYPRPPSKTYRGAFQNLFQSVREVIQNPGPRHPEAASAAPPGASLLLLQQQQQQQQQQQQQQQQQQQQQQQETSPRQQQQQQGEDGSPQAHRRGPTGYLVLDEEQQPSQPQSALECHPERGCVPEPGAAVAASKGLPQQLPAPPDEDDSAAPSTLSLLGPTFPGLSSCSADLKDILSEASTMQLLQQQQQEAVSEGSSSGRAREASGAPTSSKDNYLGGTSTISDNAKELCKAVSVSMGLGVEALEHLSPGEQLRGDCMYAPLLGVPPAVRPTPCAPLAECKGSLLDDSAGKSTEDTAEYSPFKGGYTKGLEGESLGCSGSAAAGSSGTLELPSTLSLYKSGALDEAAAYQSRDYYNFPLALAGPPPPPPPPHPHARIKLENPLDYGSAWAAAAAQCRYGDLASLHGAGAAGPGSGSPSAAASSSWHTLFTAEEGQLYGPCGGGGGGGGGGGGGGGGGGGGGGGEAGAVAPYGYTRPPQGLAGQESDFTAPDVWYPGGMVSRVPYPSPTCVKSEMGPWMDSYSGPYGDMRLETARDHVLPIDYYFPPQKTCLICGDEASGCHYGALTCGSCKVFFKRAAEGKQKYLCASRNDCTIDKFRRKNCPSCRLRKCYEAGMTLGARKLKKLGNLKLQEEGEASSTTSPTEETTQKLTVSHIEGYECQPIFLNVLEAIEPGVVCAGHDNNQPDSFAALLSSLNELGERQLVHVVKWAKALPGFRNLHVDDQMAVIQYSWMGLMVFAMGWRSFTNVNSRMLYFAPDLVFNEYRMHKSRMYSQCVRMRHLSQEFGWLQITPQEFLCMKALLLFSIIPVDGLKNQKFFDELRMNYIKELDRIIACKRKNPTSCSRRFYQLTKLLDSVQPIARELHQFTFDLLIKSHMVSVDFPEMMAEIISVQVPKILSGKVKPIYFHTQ

Regarding `CCN(Cc1cccc(S(=O)(=O)O)c1)c1ccc(C(=C2C=CC(=[N+](CC)Cc3cccc(S(=O)(=O)O)c3)C=C2)c2ccc(O)cc2S(=O)(=O)[O-])cc1`, the Potency result in assay [1], in assay [3], in assay [4], in assay [6], in assay [8] and in assay [9] was “inactive” in each case. For the same compound, the Potency entry in assay [10] and in assay [11] was “inactive” each time. Besides, the Potency in [2] was 4.67 µM (active); in assay [5], 16.6 µM (active); in assay [7], 16.6 µM (active).

Turning to `CC(C)C(=O)OCCOc1ccccc1`, the Potency entry in [1], in [2], in [3], in assay [4], in [5] and in assay [12] was “inactive” in each case. The Potency result in [6], in assay [13], in [14], in [7], in assay [8] and in assay [9] was “inactive” in each case. Besides, the Potency entry in assay [15], in [10], in assay [17] and in assay [11] was “inactive” throughout. In addition, the call in assay [16] and in assay [18] was inactive.

`NC(=O)CCCCC(N)=O`: the Potency entry in assay [1], in assay [2], in assay [3], in [4], in assay [5] and in assay [12] was “inactive” in each case. The Potency result in assay [6], in assay [13], in assay [14], in assay [7], in assay [8] and in [9] was “inactive” throughout. The Potency result in [15], in assay [17] and in [11] was “inactive” each time. Besides, the call in assay [18] was inactive.

Take `O=C(O)c1cccc(C[C@@H]2COc3ccc(OCc4nc5cc(F)ccc5s4)cc3[C@@H]2O)c1`: the Potency result in [1], in [2], in assay [3], in [4], in [19] and in assay [12] was “inactive” throughout. Also, the Potency entry in [6], in assay [13], in assay [14], in assay [7], in assay [8] and in assay [9] was “inactive” each time. The Potency entry in assay [15], in assay [10], in [17] and in assay [11] was “inactive” throughout. Moreover, the call in assay [16] and in [18] was inactive.

Regarding `Nc1ccc(S(=O)(=O)NCc2ccccc2)cc1`, the Potency result in assay [1], in assay [2], in assay [3], in assay [4], in assay [5] and in assay [13] was “inactive” throughout. The Potency result in [7], in [8], in assay [9], in assay [15], in [10] and in assay [17] was “inactive” in each case. In addition, in assay [11], the Potency entry is “inactive”. Besides, the outcome in [16] and in assay [18] was inactive.

As for `CCNc1nc(N)nc(Cl)n1`, the Potency entry in assay [1], in [2], in assay [3], in [4], in assay [5] and in assay [12] was “inactive” throughout. The Potency result in assay [13], in assay [14], in assay [7], in assay [8], in [9] and in assay [15] was “inactive” in each case. Also, the Potency result in [17] and in [11] was “inactive” throughout. Further, the compound was called inactive in [16] and in assay [18].

For the compound `Nc1nc2ccc(OC(F)(F)F)cc2s1`, the Potency entry in assay [1], in assay [2], in [3], in assay [4], in assay [5] and in [13] was “inactive” throughout. Besides, the Potency result in [14], in assay [7], in [8], in assay [15], in [10] and in assay [17] was “inactive” throughout. Further, the Potency entry in assay [11] was “inactive”.

Regarding `CCc1ccc(C)cc1`, the Potency entry in [1], in assay [2], in assay [3], in assay [4], in assay [5] and in [20] was “inactive” throughout. Moreover, the Potency result in assay [12], in [7], in [8], in assay [9], in [15] and in assay [10] was “inactive” each time. Also, the Potency entry in assay [17] and in [11] was “inactive” in each case. Moreover, the call in assay [16] and in assay [18] was inactive.

Values taken from PubChem BioAssay (Tox21).
